Source: PubChem
Compounds with a hit are over-represented: about 12% of the library has one in this group of screens.
KCC2 mod – modulates chloride dependent transport by human KCC2; Q9H2X9; KCC2 cells, thallium flux FluoZin-2 fluorescence; B-score of Tl+ flux slope (higher = more flux/activation; lower = inhibition) at 10 µM; actives 2.2% (n = 190,000);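 active = thallium flux slope and its plate-corrected score both differing from the plate sample mean at a set confidence after two filtering rounds, in either direction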;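 also: slope of fluorescence scaled to starting intensity during 10 to 20 s after thallium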
Target sequence (Q9H2X9 whole entry, looked up): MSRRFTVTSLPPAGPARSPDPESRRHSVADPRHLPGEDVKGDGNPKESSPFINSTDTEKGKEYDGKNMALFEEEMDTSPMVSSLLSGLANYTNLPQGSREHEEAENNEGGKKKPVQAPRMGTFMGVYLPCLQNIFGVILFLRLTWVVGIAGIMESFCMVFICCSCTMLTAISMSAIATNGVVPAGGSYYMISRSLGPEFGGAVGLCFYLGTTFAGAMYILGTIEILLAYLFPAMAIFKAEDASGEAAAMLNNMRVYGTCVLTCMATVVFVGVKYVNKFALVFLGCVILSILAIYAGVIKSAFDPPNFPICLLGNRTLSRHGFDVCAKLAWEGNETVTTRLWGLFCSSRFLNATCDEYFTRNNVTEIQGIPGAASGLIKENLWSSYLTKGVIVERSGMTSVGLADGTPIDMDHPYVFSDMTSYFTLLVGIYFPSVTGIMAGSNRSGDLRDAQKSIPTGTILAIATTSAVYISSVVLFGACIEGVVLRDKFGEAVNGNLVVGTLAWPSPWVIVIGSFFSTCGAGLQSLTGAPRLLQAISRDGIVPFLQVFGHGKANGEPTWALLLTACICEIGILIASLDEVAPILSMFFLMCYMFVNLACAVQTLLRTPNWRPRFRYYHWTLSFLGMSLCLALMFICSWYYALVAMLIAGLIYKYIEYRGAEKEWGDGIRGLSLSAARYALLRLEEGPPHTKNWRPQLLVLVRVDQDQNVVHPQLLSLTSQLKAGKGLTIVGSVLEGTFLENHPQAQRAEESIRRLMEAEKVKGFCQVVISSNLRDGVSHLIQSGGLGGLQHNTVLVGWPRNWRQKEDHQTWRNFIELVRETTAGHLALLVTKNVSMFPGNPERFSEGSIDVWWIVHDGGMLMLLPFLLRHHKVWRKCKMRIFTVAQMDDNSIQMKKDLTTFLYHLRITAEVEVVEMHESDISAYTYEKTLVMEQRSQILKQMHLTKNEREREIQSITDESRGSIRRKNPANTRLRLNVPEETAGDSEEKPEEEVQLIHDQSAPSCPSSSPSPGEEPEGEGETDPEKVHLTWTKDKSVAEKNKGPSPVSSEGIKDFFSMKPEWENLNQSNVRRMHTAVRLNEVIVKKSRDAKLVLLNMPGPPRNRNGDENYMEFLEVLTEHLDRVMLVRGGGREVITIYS
INS promoter inh – TRM-6 insulin promoter activity inhibition | actives 0.9% (n = 130,000) | inhibition, % at 2 µM | TRM-6 cells (human fetal islet line), insulin promoter-eGFP reporter, imaging; reporter expression induced with tamoxifen;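 active = inhibition above the mean plus 3 SD, with well images judged a real hit on visual review, cut at about 60% in these data, passing the limit was not always enough; inconclusive = inhibition over the cutoff but images rejected on review; inactive = inhibition not above the cutoff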
ROMK primary – human ROMK K+ channel modulation, primary screen; P48048; actives 2% (n = 130,000); B-score at 10 µM; Tet-inducible ROMK, thallium flux fluorescence; actives lie on both sides; AID 1918;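 active = signal ratio slope over the read window, or its plate-corrected B-score, at least 3 SD from the plate mean, either direction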;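 also: B-score of the F/F0 ratio slope over 7 to 12 s after thallium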
WT yeast gro inh – growth inhibition of WT yeast, mitochondrial fusion screen | mitochondrial fusion phenotypic screen, WT strain | inhibition, % at 10 µM | actives 2.1% (n = 190,000); in the data active = inhibition above about 58%; tested in S. cerevisiae
L major viab – Leishmania major promastigote growth inhibition; Leishmania major promastigotes, resazurin fluorescence viability; inhibition, % at 10 µM; actives 9% (n = 200,000); in the data active = inhibition above about 50%;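 also: promastigotes grown with compound for 44 hours at 28 °C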
Ins promoter up – MIN6 insulin promoter up-regulation; z-score at 5 µM; MIN6 insulin promoter-GFP reporter, high-content imaging; active compounds read high; actives 0.3% (n = 190,000); AID 1625;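 active = z-score above 3 at 5 µM with at least 500 cells counted in the well; inconclusive = wells under 500 cells, flagged as cytotoxic or low count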
KCC2 sec1 – confirmation of human KCC2 transport modulators | shares compounds with KCC2 mod | HEK293-KCC2, thallium flux, FluoZin2 fluorescence; active compounds read high | normalised thallium flux (F/F0 slope) at 10 µM | actives 15% (n = 3,700) | AID 1713;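 active = thallium flux slope above the same plate's solvent-only control mean plus 3 SD; inconclusive = the two replicate wells disagree; inactive = no significant difference from solvent-only control wells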
KCC2 bumet counter – thallium flux despite bumetanide block in KCC2 cells, secondary assay 3. shares compounds with KCC2 mod. HEK293-KCC2 + bumetanide/ouabain, thallium flux FluoZin2; active compounds read high. normalized thallium flux at 10 µM. actives 49% (n = 3,700);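 active = thallium entry rate above the same plate's blocked-transporter control wells by more than 3 SD; inconclusive = the two repeat wells disagree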;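 also: raw slope of fluorescence over initial fluorescence between 10 and 20 s after thallium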
KCC2 sec2 – confirmation of human KCC2 transport modulators; actives 23% (n = 3,700); normalized thallium flux at 10 µM; shares compounds with KCC2 mod; AID 1715; HEK293-KCC2, thallium flux FluoZin2 fluorescence; actives lie on both sides; F/F0 rise rate, 10–20 s post-thallium;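 active = thallium flux slope more than 3 SD above or below the plate's solvent-only control mean, mostly below; inconclusive = the two repeat wells disagreed; inactive = no significant shift from solvent-only controls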
HEK293 Tl flux – parental HEK flux effect, counter-screen; shares compounds with KCC2 mod; HEK293 parental cells, thallium flux FluoZin2, ouabain; baseline-ratio fluorescence slope, 10–20 s after thallium; thallium flux rate (normalised fluorescence) at 10 µM; AID 1716; actives 46% (n = 3,700);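 active = thallium flux rate significantly above the same plate's solvent-only control wells, beyond their mean plus 3 SD; inconclusive = the two replicate wells gave conflicting results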
KCC2 retest ouab – confirmation of human KCC2 modulators with ouabain; shares compounds with KCC2 mod; AID 1717; actives 48% (n = 3,700); HEK293-KCC2, thallium flux FluoZin2 fluorescence; bidirectional: low = inhibitor, high = activator; raw Tl+ flux slope (below DMSO = inhibition, above = activation) at 10 µM;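 active = thallium flux slope beyond 3 SD from same-plate DMSO control mean in most replicates, usually higher, sometimes lower; inconclusive = repeat tests gave conflicting results; inactive = no significant difference from controls in most replicates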;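 also: slope of initial-normalized fluorescence between seconds 10 and 20 after thallium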
HEK counter2 – counter-screen for KCC2 modulators: effect in parental HEK293 cells. shares compounds with KCC2 mod. thallium flux FluoZin-2 fluorescence slope. thallium flux slope at 10 µM. actives 33% (n = 3,700);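 active = thallium flux slope above the same plate's solvent-control mean plus 3 SD in both duplicate wells; inconclusive = duplicate wells that disagreed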;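 also: run without ouabain in cells lacking the KCC2 cotransporter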
Numbers stand for hits; i = inactive; ? = inconclusive; nt = not tested or not shown.

SMILES	KCC2 mod	INS promoter inh	ROMK primary	WT yeast gro inh	L major viab	Ins promoter up	KCC2 sec1	KCC2 bumet counter	KCC2 sec2	HEK293 Tl flux	KCC2 retest ouab	HEK counter2
Cc1cc(C)n(-c2nc(NCC(C)O)c3c4c(sc3n2)COC(C)(C)C4)n1 (stereo not given)	i	i	nt	i	i	i	nt	nt	nt	nt	nt	nt
COc1ccc(N2CCN(Cc3nc4ccsc4c(=O)[nH]3)CC2)cc1	i	i	i	i	i	i	nt	nt	nt	nt	nt	nt
Fc1ccccc1NC(=S)NNc1ncc(C(F)(F)F)cc1Cl	6.9	nt	i	i	i	nt	i	0.052	i	0.011	?	0.01
COc1ccc(C(=O)NC(=S)NC(C)C)cc1Br	i	i	nt	i	i	nt	nt	nt	nt	nt	nt	nt
CCCCNC(=S)N=Nc1c(O)[nH]c2ccccc12	25.1	nt	i	i	i	i	?	0.0494	?	0.035	0.0401	0.0246
S=C(NCCCc1ccccc1)Nc1ccc(Cl)cc1	-3.7	i	i	72	90	i	i	i	i	i	0.032	i
CC(C)(CNC(=S)NCCc1ccccc1)CNC(=S)NCCc1ccccc1	-5.1	i	i	i	95	i	i	i	?	i	0.013	i
C=CCSc1n[nH]c2nc3c(c(=O)n12)C1(CCCC1)Cc1ccccc1-3	nt	i	nt	i	i	i	i	?	i	?	i	i
O=C(c1ccccc1)c1ccc2n1CCC2C(=O)O (stereo not given)	i	i	nt	i	i	nt	nt	nt	nt	nt	nt	nt
O=c1ccc(N=Nc2ccccc2)ccc1O	151	nt	nt	nt	nt	i	0.012	0.12	0.12	0.11	0.12	0.11
O=[N+]([O-])C1=CC=C2C(=NC3(CCCCC3)N2O)C1=NC1CCCCC1	i	nt	i	i	i	i	nt	nt	nt	nt	nt	nt
CCC(c1nnnn1Cc1cccs1)N1CCN(c2nc3ccccc3s2)CC1 (stereo not given)	-4	nt	nt	i	i	i	i	i	?	0.0063	0.014	i
CSCCC(=O)N1CCCC(CNC(=O)c2ccc(-c3ccccc3)cc2)C1 (stereo not given)	-5.8	i	i	i	i	i	i	i	0.021	i	0.013	i
COc1ccc(-c2nc(Cn3c(SCc4ccc(F)cc4)nc4ccncc43)c(C)o2)cc1OC	-3.5	nt	nt	i	i	i	i	i	i	?	?	i
NC(=O)c1ccc(N2CCN(S(=O)(=O)c3ccccc3)CC2)c([N+](=O)[O-])c1	i	i	i	i	i	i	nt	nt	nt	nt	nt	nt
Cc1ccc(-c2nn(Cc3ccccc3)cc2/C=C/C(=O)O)cc1C	-8.1	i	i	i	i	i	i	i	0.021	i	0.011	i
Cc1[nH]n(-c2ccccc2)c(=O)c1/C=N/N1C(=O)c2ccc3c4c(ccc(c24)C1=O)CC3	11	i	nt	i	i	i	?	0.0209	i	0.0115	?	i
CC(C)CC(c1nnnn1C1CCCC1)N1CCC(C(N)=O)CC1 (stereo not given)	2.7	i	i	i	i	i	i	i	i	i	i	i
CCOC(=O)c1cn2nc(-c3ccc(OC)cc3)cc2nc1C1CCN(C(=O)OC(C)(C)C)CC1	i	i	nt	i	i	i	nt	nt	nt	nt	nt	nt
Nc1ccc(N2CCOCC2)c(S(=O)(=O)Nc2cc(Cl)ccc2Cl)c1	i	nt	i	i	i	nt	nt	nt	nt	nt	nt	nt
Cc1cc([N+](=O)[O-])ccc1NCc1ccccc1	-3.07	nt	i	i	i	i	i	i	0.0233	i	0.0167	i
COc1ccc(CN(CC2CCC(C(=O)O)CC2)C(=S)Nc2ccccc2OC)cc1 (stereo not given)	i	nt	i	i	i	i	nt	nt	nt	nt	nt	nt
COc1ccc(O)c(C(=O)c2cnc3c(c2)c(=O)[nH]c(=O)n3C)c1	i	i	i	i	i	nt	nt	nt	nt	nt	nt	nt
CC1CCCN(S(=O)(=O)c2ccc(C(=O)Nc3ccccc3-c3nc4ccccc4[nH]3)cc2)C1 (stereo not given)	i	i	i	i	i	i	nt	nt	nt	nt	nt	nt
Cc1ccc(C(=O)Nc2nnc(SCC(=O)N3CCCc4ccccc43)s2)cc1	i	nt	nt	i	i	i	nt	nt	nt	nt	nt	nt
SMILES	KCC2 mod	INS promoter inh	ROMK primary	WT yeast gro inh	L major viab	Ins promoter up	KCC2 sec1	KCC2 bumet counter	KCC2 sec2	HEK293 Tl flux	KCC2 retest ouab	HEK counter2
Cc1ccc(-c2ccc(CCC(=O)O)n2C(C)C)cc1	-4.4	nt	nt	i	i	i	i	i	i	i	i	i
COC(=O)N/N=C/c1c(C)c(C(=O)c2ccc(F)cc2)n2ccccc12	i	i	nt	i	i	i	nt	nt	nt	nt	nt	nt
Cc1nc(NC(=S)NC(=O)c2cccs2)ccc1Br	36.1	i	i	i	i	i	0.0139	0.115	i	0.0381	0.0416	0.0123
COc1ccccc1N1CCN(S(=O)(=O)c2ccccc2)CC1	i	i	nt	i	i	i	nt	nt	nt	nt	nt	nt
O=C(NCC(=O)N(CC1CCCO1)C(C(=O)NC1CCCCC1)c1ccc(F)cc1)c1ccco1 (stereo not given)	nt	i	i	i	i	nt	nt	nt	nt	nt	nt	nt
COc1cc2c(cc1OC)C(C)N(C(=S)NC(=O)c1ccccc1)CC2 (stereo not given)	21	nt	nt	i	i	nt	?	0.062	0.043	0.041	0.049	0.029
CCCCCc1nnc(N)s1	i	nt	i	i	i	nt	nt	nt	nt	nt	nt	nt
Cc1nc2[nH]c(=O)c3c(n2n1)NC1=C(C(=O)CC(C)(C)C1)C3c1ccc(F)cc1 (stereo not given)	nt	nt	i	i	i	i	i	i	i	i	i	i
S=c1[nH]nc(-c2ccncc2)n1Cc1ccco1	i	i	i	i	i	i	nt	nt	nt	nt	nt	nt
CC(=O)CCc1oc2ccc(C)cc2c1-c1ccc(C)o1	i	i	i	i	i	nt	nt	nt	nt	nt	nt	nt
O=C(O)Cc1ccc(NC(=S)Nc2cccc(Cl)c2Cl)cc1	9.6	i	i	i	i	i	i	0.01	i	0.014	?	i
O=C(Cn1cnc2c(nnn2Cc2ccccc2F)c1=O)NCc1ccco1	nt	i	i	i	i	i	i	i	?	i	0.0176	i
CC1(C)NC(=O)N(CC(=O)Nc2nc(-c3ccc(F)cc3)cs2)C1=O	-4.91	i	i	i	i	i	i	i	0.0244	i	0.0126	?
O=C(Nc1ccc2c(c1)OCO2)c1ccc(Cl)s1	i	i	i	i	i	i	nt	nt	nt	nt	nt	nt
Cc1nn(-c2ccccc2)c(Cl)c1/C=N/NC(=O)c1cccnc1	i	i	i	i	i	i	nt	nt	nt	nt	nt	nt
Cc1ccc(Nc2nnc(SCC(=O)Nc3cccc(S(=O)(=O)NC4=NCCCCC4)c3)s2)c(C)c1	i	i	i	i	i	i	i	i	i	0.0052	0.0168	i
O=C(CN(CCc1ccccc1)S(=O)(=O)c1ccc(Cl)cc1)N/N=C/c1ccc2c(c1)OCO2	i	i	i	i	i	i	nt	nt	nt	nt	nt	nt
